This passage reports growth inhibition, inhibition and outcome results from PubChem BioAssay.

By inhibition is commonly meant the drop in the measured response relative to a control, in per cent.

Molecules are shown by their SMILES. A number with no mark means an inactive call. For some of these results: Entries with a potency or affinity are not part of this list. Activity calls are given as the source filed them. Unless noted, the rule behind the calls is not given here.

Test [1] is described as follows: antimalarial activity against Dd2 strain (AID 2302;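 active = growth inhibition above 50% at the single 2 µM test dose, taken to imply half-maximal potency below 2 µM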;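 note: 0% = DMSO untreated growth and 100% = chloroquine plus artemisinin killed control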). Particulars: P. falciparum Dd2 in RBCs, LDH growth readout, 72 h; at 2 µM; stronger effect = higher value.
Test [2] in a line: HepG2 cytotoxicity, primary screen, cytotoxicity control for P. falciparum antimalarial project, cell-based, ATP luminescence (AID 2303;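 active = inhibition above 50%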;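 note: 0% = DMSO wells and 100% = digitonin-killed cells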). As to conditions: HepG2 viability, 24-48 h, at 10 µM, stronger effect = higher value.
Test [3] has as its target L-lactate dehydrogenase (Plasmodium falciparum (isolate CDC / Honduras)) (UniProt Q27743). The test is described as follows: PfLDH activity inhibition – cell lysate, 3D7 strain, counter-screen for P. falciparum growth inhibition project (AID 2304).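 Note: 0% = vehicle and 100% = reference inhibitor.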 As to conditions: P. falciparum 3D7 crude extract, LDH APAD/NBT absorbance; at 2 µM; stronger effect = higher value. (In general: The purpose of a counterscreen is to sort out artefacts and off-target activity.)

Test [4] is described as follows: inhibition of 3D7 malaria parasite growth – strain 3D7 (AID 2306).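 Note: 0% = DMSO wells and 100% = chloroquine plus artemisinin control wells.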 As to conditions: P. falciparum 3D7 erythrocytic growth, LDH absorbance, 72 h; at 2 µM; stronger effect = higher value.
In test [5] the target is Calcium-dependent protein kinase 1 (Plasmodium falciparum (isolate 3D7)) (UniProt P62344). As to the kind of experiment: PfCDPK1 kinase inhibitors, biochemical, TCAMS library (AID 1159585; cut-off not given, nearly all actives have IC50 up to about 0.98 µM;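 note: inhibitors leave more ATP so luminescence rises with inhibition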). Particulars: recombinant PfCDPK1, Kinase-Glo ATP depletion luminescence. (Kinase-Glo reads ATP consumption through a luciferase reaction.)
In test [6] the target is Plasmodium falciparum protein kinase 6 (PK6, PF3D7_1337100) (UniProt Q8IDW1). As to the kind of experiment: PfPK6 kinase inhibitors, biochemical, TCAMS library (AID 1159586). Particulars: recombinant PfPK6, Kinase-Glo ATP depletion luminescence.
Test [7] has as its target Protein kinase 7 (PK7), Plasmodium falciparum 3D7 (PF3D7_0213400) (UniProt Q7YTF7). The test is described as follows: inhibition of Plasmodium PK7 catalytic activity – biochemical, TCAMS antimalarial set, Kinase-Glo luminescence (AID 1159587). As to conditions: recombinant PfPK7, Kinase-Glo ATP depletion luminescence.
For test [8], the target named is Calcium-dependent protein kinase 4 (Plasmodium falciparum (isolate 3D7)) (UniProt Q8IBS5). The test is described as follows: PfCDPK4 kinase inhibitors, biochemical, TCAMS library (AID 1159588; cut-off not given, nearly all actives have IC50 up to about 0.91 µM). As to conditions: recombinant PfCDPK4, Kinase-Glo ATP depletion luminescence.
Sequence of Calcium-dependent protein kinase 4 (Plasmodium falciparum (isolate 3D7)) (Q8IBS5 whole entry, looked up): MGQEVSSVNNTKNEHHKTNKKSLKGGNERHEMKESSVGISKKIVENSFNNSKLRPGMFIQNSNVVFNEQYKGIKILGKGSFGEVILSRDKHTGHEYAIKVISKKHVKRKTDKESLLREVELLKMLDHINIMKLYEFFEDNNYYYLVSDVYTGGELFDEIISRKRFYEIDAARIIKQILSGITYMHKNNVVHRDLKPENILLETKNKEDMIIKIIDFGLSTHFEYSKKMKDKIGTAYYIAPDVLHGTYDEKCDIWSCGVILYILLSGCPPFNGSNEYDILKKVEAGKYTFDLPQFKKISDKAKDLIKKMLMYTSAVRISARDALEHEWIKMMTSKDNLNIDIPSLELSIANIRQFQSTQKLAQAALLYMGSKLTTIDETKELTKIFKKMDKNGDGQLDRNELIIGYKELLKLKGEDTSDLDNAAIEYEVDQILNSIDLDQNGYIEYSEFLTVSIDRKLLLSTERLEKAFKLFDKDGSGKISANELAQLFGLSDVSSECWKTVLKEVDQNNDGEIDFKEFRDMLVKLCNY

Sequence of Calcium-dependent protein kinase 1 (Plasmodium falciparum (isolate 3D7)) (P62344 whole entry, looked up): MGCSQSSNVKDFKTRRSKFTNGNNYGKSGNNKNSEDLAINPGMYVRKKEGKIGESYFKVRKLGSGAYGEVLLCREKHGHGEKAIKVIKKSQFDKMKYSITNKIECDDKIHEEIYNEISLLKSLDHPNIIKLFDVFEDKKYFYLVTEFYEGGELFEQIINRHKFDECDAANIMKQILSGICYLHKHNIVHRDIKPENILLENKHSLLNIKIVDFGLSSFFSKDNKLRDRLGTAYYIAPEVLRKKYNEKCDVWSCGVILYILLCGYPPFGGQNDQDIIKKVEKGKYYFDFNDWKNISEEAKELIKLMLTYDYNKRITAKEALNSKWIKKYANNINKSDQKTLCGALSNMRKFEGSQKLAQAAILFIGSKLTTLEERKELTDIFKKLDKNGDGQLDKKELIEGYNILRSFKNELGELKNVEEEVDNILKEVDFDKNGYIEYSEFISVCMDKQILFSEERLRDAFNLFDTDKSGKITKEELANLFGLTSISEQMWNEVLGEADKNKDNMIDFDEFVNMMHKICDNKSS
Sequence of L-lactate dehydrogenase (Plasmodium falciparum (isolate CDC / Honduras)) (Q27743 whole entry, looked up): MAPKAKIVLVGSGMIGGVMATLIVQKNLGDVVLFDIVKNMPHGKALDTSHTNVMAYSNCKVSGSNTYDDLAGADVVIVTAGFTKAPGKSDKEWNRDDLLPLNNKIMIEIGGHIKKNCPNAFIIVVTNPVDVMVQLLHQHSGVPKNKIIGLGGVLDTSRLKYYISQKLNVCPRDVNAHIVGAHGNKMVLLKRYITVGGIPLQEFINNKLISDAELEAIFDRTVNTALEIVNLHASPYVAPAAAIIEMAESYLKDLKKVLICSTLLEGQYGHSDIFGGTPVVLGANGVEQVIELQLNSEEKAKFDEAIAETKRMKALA
Sequence of Plasmodium falciparum protein kinase 6 (PK6, PF3D7_1337100) (Q8IDW1 1-305): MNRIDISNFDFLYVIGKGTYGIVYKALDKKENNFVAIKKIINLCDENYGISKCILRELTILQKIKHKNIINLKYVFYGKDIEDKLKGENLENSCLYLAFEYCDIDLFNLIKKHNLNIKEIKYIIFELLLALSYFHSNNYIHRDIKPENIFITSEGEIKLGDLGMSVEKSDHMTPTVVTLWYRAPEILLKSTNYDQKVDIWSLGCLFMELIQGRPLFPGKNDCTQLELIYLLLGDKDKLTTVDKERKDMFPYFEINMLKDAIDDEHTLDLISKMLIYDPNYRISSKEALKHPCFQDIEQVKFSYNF
Sequence of Protein kinase 7 (PK7), Plasmodium falciparum 3D7 (PF3D7_0213400) (Q7YTF7 1-343): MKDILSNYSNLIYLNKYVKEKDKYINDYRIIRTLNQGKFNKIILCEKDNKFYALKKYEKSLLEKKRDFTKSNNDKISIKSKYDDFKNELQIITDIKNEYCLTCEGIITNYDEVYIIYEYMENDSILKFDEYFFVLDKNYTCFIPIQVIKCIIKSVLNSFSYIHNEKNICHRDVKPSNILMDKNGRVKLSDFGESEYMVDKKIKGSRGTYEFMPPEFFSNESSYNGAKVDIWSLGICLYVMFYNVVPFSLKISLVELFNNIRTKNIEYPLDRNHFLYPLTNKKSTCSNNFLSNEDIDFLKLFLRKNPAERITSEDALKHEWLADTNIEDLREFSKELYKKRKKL

`Cc1ccc(-c2ccc3c(c2)C=C(C(=O)NC2CCN(CCNC(=O)c4cccc(C(F)(F)F)c4)CC2)CCC3)cc1`: the growth inhibition is 56% (active) in test [1] and 100% (active) in test [4]. In addition, the results for the inhibition in test [2] and in test [3] were 25% and -3%, respectively. Moreover, the outcome in test [5], in test [6], in test [7] and in test [8] was inactive.
`Cn1nccc1C(=O)NCCNCc1cccc(-c2csc(-c3nc4ccccc4[nH]3)c2)c1`: the growth inhibition in test [1] was 2%; in test [4], 101% (active). Moreover, the inhibition is 30% in test [2] and 0% in test [3]. The outcome in test [5], in test [6], in test [7] and in test [8] was inactive.
As to `COc1cccc(CN2CCCC(OC(c3ccccc3)c3ccccc3)C2)c1O` (stereo not given), the values for the growth inhibition in test [1] and in test [4] were 73% (active) and 90% (active), respectively. For the same compound, the inhibition was 19% in test [2] and 0% in test [3]. The result in test [5], in test [6], in test [7] and in test [8] was inactive.
For the compound `CCN1CCN(C(=O)NC(C(=O)N2CCCC(COc3ccc(Cc4ccccc4)cc3)C2)c2cccs2)C(=O)C1=O` (stereo not given), the values for the growth inhibition in test [1] and in test [4] were 87% (active) and 95% (active), respectively. Besides, the inhibition in test [2] is 12%; in test [3] it was -6%. Besides, the outcome in test [5], in test [6], in test [7] and in test [8] was inactive.
For `NC1CCCN(Cc2ccc(-c3ccc(-c4nc5ccc(F)cc5[nH]4)s3)cc2)C1` (stereo not given), the growth inhibition was 98% (active) in test [1] and 100% (active) in test [4]. In addition, the inhibition was 40% in test [2] and 1% in test [3]. For the same compound, the outcome in test [5], in test [6], in test [7] and in test [8] was inactive.
In the case of `CCN(C1CCCCC1)S(=O)(=O)c1ccc(OC)c(N2CCN(C(=O)C(Cl)(Cl)Cl)CC2)c1`, the growth inhibition was 85% (active) in test [1] and 100% (active) in test [4]. Further, the inhibition in test [2] was 0%; in test [3], 3%. The result in test [5], in test [6], in test [7] and in test [8] was inactive.
Regarding `COc1ccc2nccc([C@@H](O)CN3CCC(NC(=O)c4ccc(OC)c(N)c4)CC3)c2c1`, the growth inhibition in test [1] is 0%; in test [4], 93% (active). The inhibition was 9% in test [2] and -3% in test [3]. Moreover, the outcome in test [5], in test [6], in test [7] and in test [8] was inactive.
With `COc1ccc(-c2cccc(NC(=O)c3cccc(C#N)c3)c2)cc1CN1CCN(C)CC1`, the figures for the growth inhibition in test [1] and in test [4] were 16% and 91% (active), respectively. In addition, the inhibition in test [2] is 25%; in test [3], -2%. The result in test [5], in test [6], in test [7] and in test [8] was inactive.
For the compound `C=C(C)CSc1nc2c(c(=O)n1CCc1ccccc1)C1(CCCC1)Cc1ccccc1-2`, the growth inhibition is 80% (active) in test [1] and 101% (active) in test [4]. The results for the inhibition in test [2] and in test [3] were 14% and -5%, respectively. Besides, the outcome in test [5], in test [6], in test [7] and in test [8] was inactive.
`O=C(/C=C/c1ccc(Cl)c(Cl)c1)N1CCC(CCN2CCc3[nH]c4ccccc4c3C2)CC1`: the growth inhibition in test [1] was -1%; in test [4], 96% (active). Besides, the inhibition in test [2] is 22%; in test [3], -3%. For the same compound, the result in test [5], in test [6], in test [7] and in test [8] was inactive.
As for `O=C(O)CNCC(O)c1ccccc1` (stereo not given), the growth inhibition was -5% in test [1] and 96% (active) in test [4]. For the same compound, the inhibition was 7% in test [2] and -5% in test [3]. Also, the outcome in test [5], in test [6], in test [7] and in test [8] was inactive.
Regarding `c1ccc2c3c(ccc2c1)Sc1c(ccc2ccccc12)N3`, the growth inhibition in test [1] was 31%; in test [4] it was 92% (active). The inhibition is -7% in test [2] and 0% in test [3]. The result in test [5], in test [6], in test [7] and in test [8] was inactive.
Regarding `Cc1nc(N)nc(N)c1-c1ccc2ccccc2c1`, the values for the growth inhibition in test [1] and in test [4] were 2% and 97% (active), respectively. In addition, the inhibition in test [2] is 60% (active); in test [3], 6%. Also, the outcome in test [5], in test [6], in test [7] and in test [8] was inactive.
Consider `Nc1c2c(nc3ccc(C(=O)Nc4ccc(Br)cc4)cc13)CCCC2`, for which the growth inhibition in test [1] is 99% (active); in test [4], 102% (active). The inhibition in test [2] was 40%; in test [3], 1%. In addition, the outcome in test [5], in test [6], in test [7] and in test [8] was inactive.
As to `O=C1OC(c2ccccc2)(c2ccccc2)CN1C1CCN(Cc2ccc(O)c(Cl)c2)C1` (stereo not given), the figures for the growth inhibition in test [1] and in test [4] were 93% (active) and 100% (active), respectively. Besides, the figures for the inhibition in test [2] and in test [3] were 10% and 3%, respectively. The outcome in test [5], in test [6], in test [7] and in test [8] was inactive.
For the compound `CN(C(=O)/C=C/c1cc(C(F)(F)F)ccc1F)C1CCN(CCCCCNC(=O)/C=C/c2ccc(Cl)c(Cl)c2)C1` (stereo not given), the growth inhibition in test [1] was 1%; in test [4] it was 93% (active). For the same compound, the results for the inhibition in test [2] and in test [3] were 16% and -3%, respectively. In addition, the result in test [5], in test [6], in test [7] and in test [8] was inactive.
Regarding `CN1CCN(c2cc(-c3ccncc3)nc(-c3cccnc3)n2)CC1`, the growth inhibition in test [1] is 98% (active); in test [4], 101% (active). In addition, the inhibition is 13% in test [2] and 3% in test [3]. Moreover, the result in test [5], in test [6], in test [7] and in test [8] was inactive.
With `Cc1cc(NC2CCCC2)nc(Nc2ccccc2)n1`, the figures for the growth inhibition in test [1] and in test [4] were 75% (active) and 100% (active), respectively. In addition, the inhibition in test [2] is 26%; in test [3], 0%. The outcome in test [5], in test [6], in test [7] and in test [8] was inactive.
In the case of `Cc1c(Br)cc2[nH]c(-c3ccc(C(=O)NC4CCN(Cc5ccccc5)CC4)cc3)nc2c1C`, the growth inhibition is 98% (active) in test [1] and 102% (active) in test [4]. The inhibition in test [2] was 4%; in test [3], 1%. For the same compound, the result in test [5], in test [6], in test [7] and in test [8] was inactive.
With `COc1cc(/C=C/C(=O)NC2CCC(N3CCC(c4ccccc4C)CC3)CC2)cc(OC)c1` (stereo not given), the growth inhibition in test [1] is 11%; in test [4], 89% (active). Also, the inhibition in test [2] is 51% (active); in test [3], -4%. In addition, the result in test [5], in test [6], in test [7] and in test [8] was inactive.
